Bioassay records from PubChem.
Most compounds without a hit are left out; they make up all but 3.5% or so of the library.
GPR151 ag: activates the human receptor GPR151. Q8TDV0. PathHunter beta-arrestin GPR151 cells, luminescence. activation, % at 11.2 µM. 1% of 650,000 active; in the data active = activation above about 4.9%
TEAD-YAP block: TEAD-YAP interaction inhibition; HEK-TIYL cells, TEAD-Gal4/YAP UAS-luciferase luminescence; inhibition, % at 9.12 µM; 1.4% of 640,000 active; in the data active = inhibition above about 32%
MITF primary: human MITF inhibition, primary screen | O75030 | AlphaScreen MITF homodimerization, bead proximity signal | inhibition, % at 2.6 µM | 0.91% of 650,000 active; in the data active = inhibition above about 50%
Target sequence (O75030 whole entry, looked up): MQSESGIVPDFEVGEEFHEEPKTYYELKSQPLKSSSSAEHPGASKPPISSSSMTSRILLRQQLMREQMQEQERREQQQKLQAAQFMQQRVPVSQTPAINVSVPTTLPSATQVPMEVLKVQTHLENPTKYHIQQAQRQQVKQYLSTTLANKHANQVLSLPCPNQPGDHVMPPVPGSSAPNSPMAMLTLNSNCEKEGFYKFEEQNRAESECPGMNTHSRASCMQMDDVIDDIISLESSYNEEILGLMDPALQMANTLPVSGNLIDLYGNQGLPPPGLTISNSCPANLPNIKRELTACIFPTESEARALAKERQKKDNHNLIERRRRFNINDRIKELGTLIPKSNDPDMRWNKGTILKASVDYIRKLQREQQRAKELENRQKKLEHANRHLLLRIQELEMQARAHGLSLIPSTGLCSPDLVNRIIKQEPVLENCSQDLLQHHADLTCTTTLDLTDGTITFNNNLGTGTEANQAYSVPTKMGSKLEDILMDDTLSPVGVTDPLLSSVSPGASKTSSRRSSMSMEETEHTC
FBW7 activator: human FBW7 E3 ligase activation, primary screen; normalized activity (activation), % at 26.1 µM; 0.13% of 650,000 active; Q969H0; AlphaScreen FBW7–phospho-cyclin E peptide binding, activator screen; in the data active = normalized activity above about 1.9%;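 note: purified mutant Fbw7 with reduced substrate affinity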
GPR151 confirm: confirmation of human GPR151 activators; activation, % at 11.2 µM; AID 1508609; GPR151 PathHunter beta-arrestin cells, luminescence, 90 min; % of EA-reagent control over plate median; 6,700 tested, under 10 active; shares compounds with GPR151 ag;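 active = mean percent activation across replicates above the confirmation screen cutoff of 4.91%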
GPR119 ag: activates human GPR119 in a GPR151 counter-screen | shares compounds with GPR151 ag | GPR119 PathHunter beta-arrestin cells, luminescence, 90 min; 0 = compound-well median, 100 = enzyme-acceptor control | activation, % at 11.2 µM | 0.3% of 6,700 active | AID 1508611;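 active = mean percent activation in the counterscreen above 29.09%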;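 note: counterscreen on off-target GPR119 to flag nonselective hits from the GPR151 activator screen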
A number is an active result; 0 = inactive; - = no result given.

SMILES	GPR151 ag	TEAD-YAP block	MITF primary	FBW7 activator	GPR151 confirm	GPR119 ag
CC(NS(C)(=O)=O)c1ccccc1 (stereo not drawn)	6.3	0	0	0	0	0
COc1ccc(/C=C(\C#N)c2nc3ccccc3[nH]2)cc1O	4.9	0	0	0	0	0
CCOc1ccc(/C=C2\SC(=S)NC2=O)cc1	0	0	0	0	-	-
CC1CCN(C(=O)CSc2nc3[nH]ncc3c(=O)[nH]2)CC1	7.7	0	0	0	0	0
C/C(=N\NC(=O)CNc1ccccc1Cl)C(C)(C)C	5.9	0	0	0	0	0
c1ccc(Nc2ccnc(Nc3ccc(N4CCOCC4)cc3)n2)cc1	0	0	0	0	-	-
CC1Sc2ccccc2N(Cc2ccc(C(F)(F)F)nc2)C1=O (stereo not drawn)	5.4	0	0	0	0	0
O=C(OCc1ccccc1)c1ccc(OC(=O)c2cc3ccccc3oc2=O)cc1	6.6	0	0	0	0	0
CNC(=O)NC(=O)C(C)N1CCN(c2ccccn2)CC1 (stereo not drawn)	0	0	0	0	-	-
COc1cccc(CN2CCc3nnc(CCNC(=O)C4CCCO4)n3CC2)c1 (stereo not drawn)	6.3	0	0	0	0	0
O=C(NC(c1ccccc1Cl)c1ccc2cccnc2c1O)c1ccccc1 (stereo not drawn)	7.5	72	0	0	0	0
COc1ccc(C)cc1N(CC(=O)NCCC(C)C)C(=O)c1snc(C(N)=O)c1N	11.5	0	0	0	0	0
CCCC(=O)NCCc1ccc(F)cc1	19	0	0	0	0	0
O=C(c1ccc2ccccc2c1)N1CCC2(CC1)OCCN2S(=O)(=O)c1cccs1	0	0	0	0	-	-
CC(C)c1ccc(NC(=O)C(c2ccccc2)N(C)C(=O)c2ccc(=O)[nH]c2)cc1 (stereo not drawn)	8.7	0	0	0	0	0
NC(=O)Cn1ccn(-c2cccc(Cl)c2)c(=O)c1=O	8.1	0	0	0	0	0
CCCCC(C)(C)[C@H](O)/C=C/[C@H]1C=CC(=O)[C@@H]1C/C=C\CCCC(=O)O	13	-	0	-	0	0
CCOC(=O)c1ccccc1NC(=O)C(C)N(c1ccc(C)cc1)S(C)(=O)=O (stereo not drawn)	5.9	0	0	0	0	0
CN1C(=O)S/C(=C/c2ccc(OCc3cccc(C(=O)O)c3)cc2)C1=O	0	0	0	0	-	-
O=C1c2ccc([N+](=O)[O-])cc2C(=O)N1c1c[nH]c(=O)[nH]c1=O	5.1	0	0	0	0	0
O=C(NCC1CCCO1)c1cc(=O)[nH]c2ccc(Br)cc12 (stereo not drawn)	6.7	0	0	0	0	0
O=C1NC(=Nc2ccccc2)S/C1=C\c1cccc(OCc2ccc(Cl)cc2)c1	0	0	0	0	-	-
COCCN1C(=O)/C(=C\c2ccc(C)cc2)C(C(=O)OC)=C1C	0	0	0	0	-	-
O=C(c1cc(-c2ccc(Cl)cc2)nc2ccccc12)N1CCOCC1	0	0	0	0	-	-
CCOc1ccc(-c2noc(CCCC(=O)Nc3ccccc3C)n2)cc1OC	0	0	0	0	-	-
SMILES	GPR151 ag	TEAD-YAP block	MITF primary	FBW7 activator	GPR151 confirm	GPR119 ag
Cc1ccc(/C=C2\C(=O)NC(=O)N(c3cccc(Br)c3)C2=O)cc1[N+](=O)[O-]	5.1	0	0	0	0	0
CCc1ccc(NC(=O)C(C)N(c2ccccc2)S(C)(=O)=O)cc1 (stereo not drawn)	0	0	0	0	-	-
Cc1nc(NCC(C)(C)C)sc1-c1ccn(CC2CC2)n1	0	0	0	0	-	-
Cc1cccnc1NC(=S)NC(=O)c1ccccc1Br	0	0	0	0	-	-
CC(C)COCC(O)CCC(=O)NNC(=S)Nc1ccccc1 (stereo not drawn)	6.5	0	0	0	0	0
CC(=O)Nc1sc(N/N=C/c2cccc(Cl)c2)nc1-c1cccs1	7.5	0	0	0	0	0
CCc1ccccc1NC(=O)CN1CCC(n2nnc3ccccc32)CC1	0	0	0	0	-	-
O=C1CCCN1CCn1cnc2c(NCCOc3ccccc3)nc(Nc3ccc(-n4ccnc4)cc3)nc21	0	0	0	0	-	-
O=C(CSc1nnc2ccc(-c3cccnc3)nn12)c1ccc(F)cc1	0	0	0	0	-	-
Cc1nc(Cl)c(C(=O)NCc2ccccc2)c(C)c1Cl	0	0	0	0	-	-
Cc1nc(SCC(=O)O)cc(-c2ccccc2)n1	5.0	0	0	0	0	0
O=C(Nc1cccc(C(F)(F)F)c1)c1nn2c(C(F)(F)F)cc(-c3ccc(Br)o3)nc2c1Br	17	0	0	0	0	0
O=C(c1ccc(NCc2ccco2)c([N+](=O)[O-])c1)N1CCOCC1	0	0	0	0	-	-
CC(C)(C)C1=NN(CC(=O)Nc2nccs2)C(=O)c2cc3ccccc3n2C1	6.1	0	0	0	0	0
c1cc2c(cc1OCCNC1CCCC1)CCC2	6.5	0	0	0	0	0
COc1ccc(S(=O)(=O)CCC(=O)Nc2ccccc2Br)cc1	9.4	0	0	0	0	0
O=C(CN1CCN(CC(=O)Nc2ccccc2F)CC1)Nc1cccc(F)c1	6.2	0	0	0	0	0
O=C(CN1C(=O)/C(=C/c2ccccc2)Sc2ccccc21)NCc1ccc2c(c1)OCO2	9.0	0	0	0	0	0
Cc1ccc(NC(=O)COC(=O)CCc2ccco2)cc1C	6.3	0	0	0	0	0
C/C(=N/NC(=O)c1cccc2cc[nH]c12)c1ccccc1	0	0	0	0	-	-
O=C(NCc1ccc(F)cc1)c1nn2c(C(F)(F)F)cc(-c3ccccc3)nc2c1Br	5.9	0	0	0	0	0
O=[N+]([O-])c1cccc(S(=O)(=O)NCc2ccco2)c1	0	0	0	0	-	-
FC(F)(F)c1ccc(-c2[nH]ncc2-c2cnccn2)cc1	0	0	0	0	-	-
O=C(CSc1nnc(-c2ccc(Br)cc2)o1)NC1CCCC1	8.1	0	0	0	0	0
COC(=O)C1=CN(CCOC23CC4CC(CC(C4)C2)C3)C=C(C(=O)OC)C1c1ccc(OC(F)(F)F)cc1	0	0	0	0	-	-
SMILES	GPR151 ag	TEAD-YAP block	MITF primary	FBW7 activator	GPR151 confirm	GPR119 ag
CCN1CCN(CCOc2ccccc2-c2ccccc2)CC1	0	0	0	0	-	-
O=C(O)c1ccc(COCC(F)(F)C(F)F)cc1	0	0	0	0	-	-
Cc1ccc(-n2nc3c(c2NC(=O)C24CC5CC(CC(C5)C2)C4)CSC3)cc1	0	0	0	0	-	-
Cc1ccc(OCCCN2CCN(C)CC2)c(C(C)(C)C)c1	0	0	0	0	-	-
CCOc1ccc(-c2nc(-c3ccncc3)no2)cc1OCC	4.9	0	0	0	0	0
COc1ccc(C2C=C(c3ccc(Cl)cc3)Nc3nc(CCCO)nn32)cc1 (stereo not drawn)	6.1	0	0	0	0	0
O=C(NCc1ccccc1)c1ccccc1Nc1ccnc(Nc2ccc(N3CCOCC3)cc2)c1	11	37	0	0	0	0
CCN(C(=O)Cn1ncc2c1-c1ccccc1OC2)c1ccc(F)cc1	0	0	0	0	-	-
